Measurements from ChEMBL document CHEMBL4513216, “Probing the Open Global Health Chemical Diversity Library for Multistage-Active Starting Points for Next-Generation Antimalarials” (ACS Infect Dis, 2020).
Screen size: about 69,000 compounds; about 8,600 (12%) showed an effect of 50% or more. Many of the other results were omitted from the sample, so strong results are more common in it than they were.

tested on: Plasmodium berghei; test: Screen against P. berghei liver stage (PbLuc), transformed with Luciferase, at 10uM; type: functional, HepG2; settings: tested at 10 uM

| SMILES | INHIBITION |
| --- | --- |
| Cc1ccc(CN2C[C@@H]3CN(C(=O)c4cccn4C)C[C@@H]3C2)cc1 | 8.74% |
| CN(C)C(=O)Cc1nc(CN2CCCC2Cn2cncn2)cs1 (stereo not drawn) | 60.8% |
| COCCCC1(CO)CCCN(CCOC)C1 (stereo not drawn) | -6.88% |
| CNc1nc(C)cc(NC2CCCN(C3Cc4ccccc4C3)C2)n1 (stereo not drawn) | 83.9% |
| O=C(c1ccc(Cl)s1)N1CCCn2nc(CN3CC[C@H](F)C3)cc2C1 | 45% |
| Cc1ccc(S(=O)(=O)Nc2ccc(=O)n(C)c2)cc1 | 46.5% |
| NC1(CN2CCOCC2)CCCCC1 | 8.12% |
| c1csc(CN2CC3(CCN(Cc4ccsc4)C3)C2)n1 | 0.542% |
| Cc1nc(C)n(CCNS(=O)(=O)NCc2ccccc2)n1 | 49.9% |
| Cc1ccccc1CN1CCC2(COCc3cnc(N(C)C)nc32)C1 (stereo not drawn) | 21.8% |
| CCc1nc(CN2CCN(C(=O)c3cc(C)nn3C)CC2)cs1 | 76.9% |
| Cc1nc(CN2Cc3nccn3CC(CN3CCCC3)C2)cs1 (stereo not drawn) | -29.3% |
| COCCc1noc(C2CCCN(c3nc(N)nc4c3CCCC4)C2)n1 (stereo not drawn) | 65.2% |
| c1cc(CC2CCCNC2)nc(NCCc2cnccn2)c1 (stereo not drawn) | 32.3% |
| CCN1CC(c2ccccc2)CC2(CCN(Cc3ncc[nH]3)CC2)C1 (stereo not drawn) | 42.1% |
| NC(=O)CN1CCCN(C(=O)Cc2ccc3ccccc3c2)CC1 | -9.98% |
| CO[C@H]1CN(C(=O)c2ccc3oc(C)cc3c2)CC[C@@]12CCCO2 | 21.6% |
| O=C(COc1coc(CN2CCCCC2)cc1=O)NCc1ccccc1 | 9.48% |
| CC(C)Cc1cc(NC(=O)c2ccc3[nH]nnc3c2)n(C)n1 | 1.45% |
| CCc1[nH]c2c(CNC(=O)C3CCN(C)C3)cc(C)cc2c1C (stereo not drawn) | 14.9% |
| CC1CCCCN1C(=O)c1coc(COc2cccc3cnccc23)n1 (stereo not drawn) | 68.4% |
| CSc1nc2ccsc2c(=O)n1CC(=O)N(C)c1ccccc1 | 36.8% |

| SMILES | INHIBITION |
| --- | --- |
| Cc1nc(CN2C[C@@H]3CN(C(=O)c4cccn4C)C[C@@H]3C2)cs1 | 16.1% |
| COCCOc1ncccc1C(=O)N1CCCCC1c1nccs1 (stereo not drawn) | -38.7% |
| CCNC(=O)c1nnc2ccc(N3CCOCC3)cc2n1 | 30% |
| Cc1oc(C(=O)O)cc1S(=O)(=O)Nc1cc(F)ccc1F | 21% |
| OC(COCc1ccccc1Cl)CN1CCC(c2ccn[nH]2)CC1 (stereo not drawn) | 48.2% |
| Cc1cn2c(n1)CCC(NC(=O)c1[nH]nc(C)c1Br)C2 (stereo not drawn) | 64.7% |
| O=C(COc1ccc(Cl)cc1)Nc1cnc(N2CCOCC2)nc1 | 52.7% |
| N#Cc1cc(F)c(N2CCC(NS(=O)(=O)c3cccs3)CC2)c(F)c1 | 62.9% |
| CC(C)S(=O)(=O)N1C[C@@H](c2ccccc2)[C@H]2[C@H]1CCCCCN2C | 16.5% |
| Cc1cc(C(F)(F)F)nc(CNC(=O)C2CCCCCN2C)n1 (stereo not drawn) | 54.5% |
| c1cc(CN2CC[C@H]3C[C@H](c4nc(C5CC5)cs4)O[C@@H]3C2)ccn1 | 67.5% |
| N#Cc1ccnc(N2CCN(C3CCOC3=O)CC2)c1 (stereo not drawn) | -33.1% |
| COc1ncccc1CNC(=O)Nc1cccnc1N1CCCC1 | 43.3% |
| Cc1cnn(C2CN(CC(=O)NCCOc3ccccc3)C2)c1 | 3.15% |
| C[C@H]1C[C@@H]2CCN(C(=O)c3cccn3C)C[C@H]2O1 | 25% |
| Cc1occc1C(=O)NCC(=O)NCCOc1cccc(Cl)c1 | -10.6% |
| COc1ccccc1C(=O)NC(CC(=O)O)c1cccs1 (stereo not drawn) | -9.14% |
| CCC1(c2ccc(NS(=O)(=O)N(C)C)cc2)CCC(=O)NC1=O (stereo not drawn) | 18.9% |
| CCc1nnc(CN(C)C2CCCN(Cc3noc(C4CC4)n3)C2)o1 (stereo not drawn) | 27.8% |
| O=C(N[C@H]1CN(Cc2ccsc2)[C@@H]2CCCO[C@H]12)C1CC1 | 48.2% |
| CN(Cc1cc(Cl)ccc1Cl)Cc1ncnn1C | 15.9% |
| O=C(NCCO)C1(Cc2ccccc2-c2ccncc2)CCOCC1 | -17.7% |

| SMILES | INHIBITION |
| --- | --- |
| Cc1nnc(N2CCOC(C)(C(=O)N(C)C)C2)c2ccccc12 (stereo not drawn) | -9.51% |
| CCOc1cncc(N2CCN(c3ccccc3F)CC2)n1 | 3.77% |
| CCCc1cncnc1N1CCC2(CCC(=O)N(CCCO)C2)CC1 | -43.8% |
| O=c1c2cccnc2ccn1Cc1nccn1C1CC1 | 14.9% |
| Cc1cccc(-n2c(C)cc(C(=O)N3CCn4c(C)nnc4C3)c2C)c1 | 35.3% |
| NCC1[C@H]2CN(Cc3ccccc3)C[C@@H]12 (stereo partly drawn) | 5.73% |
| O=C(CC1CC1)N1CCC2(CC1)CN(c1ncc(F)cn1)CCO2 | 35.7% |
| Cc1nc(CN2CCCC(N(C)CCc3ccncc3)C2)no1 (stereo not drawn) | 25.7% |
| CN1CCN(C=C2N=C(c3cc(-c4ccc(F)cc4)n[nH]3)ON2)CC1 | 50.5% |
| CC(=O)NCc1nccnc1C1CCN(C(=O)c2cc[nH]n2)CC1 | -19.7% |
| COc1cccc(Cn2ncnc2COC(C)C)c1 | -16.1% |
| Cc1nc(C(=O)N2CCOCC2)cc(N2CCC(C(N)=O)CC2)n1 | 56.1% |
| CCOCC1CC2(CCN(C(=O)c3ccc4ccccc4n3)CC2)CO1 (stereo not drawn) | -33.9% |
| COc1nsc2nc(C3CCCN3c3ncccn3)ccc12 (stereo not drawn) | 25.49% |
| O=C(N1CCCC1)N1CCO[C@H]2[C@@H](OCc3cccnc3)CC[C@@H]21 | -26.5% |
| CCc1nn(-c2cc(Oc3cc(C)ccc3C)ncn2)c(N)c1C#N | 57.8% |
| CN(C)CC(=O)NC1CC(C)(C)Cc2nc(C(C)(C)C)ncc21 (stereo not drawn) | 43.6% |
| Cn1nc(CN2CCCC2)c2c1CN(C(=O)c1cccnc1)CC2 | -31.3% |
| O=C(CC1=CSC2=NCCCN12)N1CCCCC1c1cccc(F)c1 (stereo not drawn) | 32.3% |
| Cc1cc(OCC(=O)N2CCCC(c3nc(C)c(C)s3)C2)no1 (stereo not drawn) | 0.914% |
| CC(NC(=O)NCCc1cnn(C)c1)c1ccc(Cl)s1 (stereo not drawn) | 68% |
| COc1cccnc1NC(=O)COc1c(C)cccc1C | 36.5% |

| SMILES | INHIBITION |
| --- | --- |
| CC(NCCCN1CCCN(C)CC1)C(C)(C)C (stereo not drawn) | 26% |
| CCOc1cncc(N2CCOCC2)n1 | 35.4% |
| CS(=O)(=O)N1CCCCCC1C1CCN(Cc2nc(C3CC3)no2)CC1 (stereo not drawn) | 29.1% |
| CNc1nc(C)c(C(=O)N2CCCCC2CCc2ccccc2)s1 (stereo not drawn) | -14.7% |
| CC(C)N1[C@H](Cn2cccn2)C[C@@H]2CN(Cc3ccoc3)CC[C@@H]21 | 57.9% |
| CN(C)S(=O)(=O)N1C[C@@H]2C[C@H](C(=O)Nc3cccnc3)[C@H](C1)O2 | 43.9% |
| COc1cccc(Nc2nc(C3CCNCC3)c3sc(C)c(C)n23)c1 | 23.12% |
| CN(C)c1cc(CNC(=O)CC2CCCCC2)ccn1 | 4.34% |
| CCCN1CCN(C(=O)Cn2nc(C(F)(F)F)c(Br)c2C2CC2)CC1 | 64.7% |
| O=C(c1ccncc1)N1CCN(c2ccc(F)cc2Cl)CC1 | 23.8% |
| COC(=O)CCC(=O)N1CCc2nc(C(=O)N3CCOCC3)sc2CC1 | -4.99% |
| CC(C)CC(=O)N1CC(=O)c2sc(Nc3ccc(C#N)cc3)nc2C1 | 79.7% |
| O=C(c1cccnc1)N1CCCC1c1nc(O)cc(-c2ccccn2)n1 (stereo not drawn) | 36.7% |
| COCC(=O)N1CCCC2(CCN(Cc3cccc(C)n3)C2=O)C1 (stereo not drawn) | 43.9% |
| C=c1ccoc1=C1NN=C(CNCCn2cc(C)cn2)O1 | -25.9% |
| NC(=O)C(NC1CCN(Cc2ccc(F)cc2)CC1)c1ccccc1 (stereo not drawn) | -106% |
| O=C(CCN1CCc2c(ncn2C2CC2)C1)NC1CCCC1 | -45.6% |
| O=C(Cn1cnc2ccsc2c1=O)c1ccc2c(c1)OCCO2 | -73.1% |
| CN(CCOc1ccc(C#N)cc1)CC1CCS(=O)(=O)C1 (stereo not drawn) | 22.6% |
| c1ccc(Cc2noc(CN3CCOC(Cn4cccn4)C3)n2)cc1 (stereo not drawn) | 24% |
| Cc1nnc(C(C)Nc2cccc(COCCOC(C)C)c2)o1 (stereo not drawn) | 21.5% |
| Fc1cnc(N2CCC3(COCc4cnc(NCC5CC5)nc43)C2)nc1 (stereo not drawn) | -53.2% |

| SMILES | INHIBITION |
| --- | --- |
| CN(C(=O)CCc1nc(C2CC2)no1)c1cc(C#N)c2ccccc2n1 | 23.1% |
| COCCCSc1ccc(NC(=O)Nc2cn[nH]c2)cc1 | 41.2% |
| Cn1cc(CN(Cc2ccccn2)Cc2ccccc2Cl)cn1 | -10.4% |
| COc1cc(N2C[C@H]3OCC[C@H]3[C@H](C(=O)N3CCCC3)C2)ncn1 | 30.3% |
| CN(C)S(=O)(=O)N1CC[C@]2(C[C@@H](Oc3ncccc3F)CO2)C1 | 10.1% |
| c1ncn(Cc2cn3c(n2)CN(CC2CCCCC2)CC3)n1 | -10.3% |
| COC(=O)c1ccc(N2CCN(C(=O)c3ccn(C)c(=O)c3)CC2)cc1 | 54.5% |
| COC[C@]1(O)CCN(C2CCN(c3ccc(Cl)cc3)CC2)CC1(C)C | 29.4% |
| Cn1cc(N2CCC3(CCN(C(=O)c4cccn4C)C3)C2=O)cn1 (stereo not drawn) | 23.6% |
| COc1ncnc(N)c1CNCCOc1ccccc1Cl | 21.3% |
| CCS(=O)(=O)NCC1OCCc2cn(CC3CCOCC3)nc21 (stereo not drawn) | 66.8% |
| Cc1nnc2n1CCN(CCOc1ccccc1C#N)C2 | 58.5% |
| COCCC(=O)N[C@H]1CC[C@H](Nc2nccc(-c3ccncc3)n2)C1 | 61.5% |
| CN1CCN(Cc2ccccc2CNC(=O)c2cc(Br)ccc2F)CC1 | 59.3% |
| Cc1ccn2ncc(C(=O)N3CCCC(n4ccnc4C)C3)c2n1 (stereo not drawn) | -31.5% |
| Cc1ccc(C)c(OCc2cc(C(=O)N(C)CC(O)CO)no2)c1 (stereo not drawn) | 10.4% |
| CCC[C@H]1CN(CCS(C)(=O)=O)C[C@@H]1NC(=O)c1ccn(C)n1 | 61.2% |
| Cc1cc(CN2CCN(CC(O)c3ccc(Cl)cc3)CC2)no1 (stereo not drawn) | 9.14% |
| O=C(c1cccnc1)N1CCOCC2(CCN(c3ncccn3)C2)C1 (stereo not drawn) | -62.6% |
| CCN(CC)c1ncccc1CNCc1ccc(Cl)s1 | 49.4% |
